The results in this text go back to PubChem BioAssay (EPA / NIEHS).

Records with an inconclusive call do not appear. A structure can be active in one record and inactive in another. The source made the active and inactive calls. The calls were made as follows, unless noted: active = hit-call score of the fitted dose curve at least 0.9, where 1 is the maximum; inactive = score below 0.9.

Assay [1] in a line: BSK_SAg_PBMCCytotoxicity: PBMC Cytotoxicity Assessment in the BioMAP Diversity Plus: SAg Assay (AID 2283093).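 Also: PBMC viability measured as Alamar Blue reduction fluorescence at 546/580 nm; fitted both ways against DMSO so a hit may be loss or gain of signal.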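 As to AC50: PBMC superantigen activated with SEB plus TSST-1 one hour after compound addition.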 The settings on record: primary human HUVEC with PBMC. The essentials:
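Compound added to 75,000 PBMC/well for 1 h; SEB and TSST-1 then added at 20 ng/mL final each; 90 h incubation; Alamar Blue 6 h; read 546/580 nm ex/em. Activity fitted bidirectionally relative to DMSO baseline.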

Read-out in assay [2]: Interleukin-8 (IL8), CXCL8 (gene 3576)
As to the kind of experiment: BSK_SAg_IL8: BioMAP Diversity Plus: SAg Assay for Interleukin-8 (IL8) Biomarker Activity (AID 2283094). The settings on record: primary human HUVEC with PBMC; actives raise or lower the signal. A digest of the protocol: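 Human umbilical vein endothelial cells co-cultured with peripheral blood mononuclear cells; IL-8 measured by ELISA 24 h after chemical dosing. Bidirectional concentration-response fitting used DMSO as negative control and activity baseline.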

Assay [3] is described as follows: BSK_SAg_Proliferation: Cell Proliferation Assessment in the BioMAP Diversity Plus: SAg Assay (AID 2283095).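 Also: relative cell number as total protein by SRB absorbance in sub-confluent culture.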 The conditions noted are these: primary human HUVEC with PBMC. The essentials:
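Human umbilical vein endothelial cells co-cultured with peripheral blood mononuclear cells; total protein measured by sulforhodamine B staining (0.1% SRB after 10% TCA fixation), absorbance at 560 nm, at 96 h. Bidirectional fit against DMSO baseline.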

Assay [4] in a line: BSK_SAg_SRB: Viability Assessment in the BioMAP Diversity Plus: SAg Assay (AID 2283096).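 Also: cells read one day after compound addition; hits may be either gain or loss of signal compared with DMSO.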 The conditions noted are these: primary human HUVEC with PBMC. A digest of the protocol:
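Total protein by sulforhodamine B staining, 24 h after dosing, in HUVEC–PBMC co-culture; DMSO-referenced bidirectional fitting.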

In assay [5] the target is human CYP4F12, CYP4F12 (gene 66002) (UniProt Q9HCS2). In words: NVS_ADME_hCYP4F12: NovaScreen (NVS) CYP450-related Enzyme Activity (ADME) Assay for human CYP4F12 (AID 2283111; active = hit-call score of the fitted dose curve at least 0.9, where 1 is the maximum). The essentials: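 Cell-free fluorescence assay of recombinant human CYP4F12 activity on a specific substrate, read 0.5 h after dosing. Primary screen in duplicate at 10 uM, then concentration series for actives; loss of signal fitted against acetonitrile negative control.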
Sequence of human CYP4F12, CYP4F12 (gene 66002) (Q9HCS2 whole entry, looked up): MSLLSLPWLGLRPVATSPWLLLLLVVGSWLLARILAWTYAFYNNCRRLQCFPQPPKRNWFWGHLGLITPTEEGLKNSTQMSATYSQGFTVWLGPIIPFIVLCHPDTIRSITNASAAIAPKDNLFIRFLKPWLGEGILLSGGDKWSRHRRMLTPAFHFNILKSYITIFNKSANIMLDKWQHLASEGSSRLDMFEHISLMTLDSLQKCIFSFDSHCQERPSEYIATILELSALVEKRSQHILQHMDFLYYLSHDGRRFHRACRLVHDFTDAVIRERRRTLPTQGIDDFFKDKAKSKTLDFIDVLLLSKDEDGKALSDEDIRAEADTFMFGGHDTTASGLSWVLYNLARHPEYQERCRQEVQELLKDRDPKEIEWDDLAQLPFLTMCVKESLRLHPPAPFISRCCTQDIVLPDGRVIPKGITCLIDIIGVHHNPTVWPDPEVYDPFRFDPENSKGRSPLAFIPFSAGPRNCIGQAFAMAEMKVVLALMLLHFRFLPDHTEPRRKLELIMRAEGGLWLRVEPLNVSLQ

The target in assay [6] is human CYP1A2, CYP1A2 (gene 1544) (UniProt P05177). In words: NVS_ADME_hCYP1A2: NovaScreen (NVS) CYP450-related Enzyme Activity (ADME) Assay for human CYP1A2 (AID 2283102; active = hit-call score of the fitted dose curve at least 0.9, where 1 is the maximum). The essentials: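 Cell-free recombinant human CYP1A2 expressed in insect cells, with fluorogenic substrate; fluorescence intensity read 0.5 h after dosing. Loss of signal relative to acetonitrile baseline scored. Primary screen in duplicate at 10 uM; actives retested in concentration series.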
Sequence of human CYP1A2, CYP1A2 (gene 1544) (P05177 whole entry, looked up): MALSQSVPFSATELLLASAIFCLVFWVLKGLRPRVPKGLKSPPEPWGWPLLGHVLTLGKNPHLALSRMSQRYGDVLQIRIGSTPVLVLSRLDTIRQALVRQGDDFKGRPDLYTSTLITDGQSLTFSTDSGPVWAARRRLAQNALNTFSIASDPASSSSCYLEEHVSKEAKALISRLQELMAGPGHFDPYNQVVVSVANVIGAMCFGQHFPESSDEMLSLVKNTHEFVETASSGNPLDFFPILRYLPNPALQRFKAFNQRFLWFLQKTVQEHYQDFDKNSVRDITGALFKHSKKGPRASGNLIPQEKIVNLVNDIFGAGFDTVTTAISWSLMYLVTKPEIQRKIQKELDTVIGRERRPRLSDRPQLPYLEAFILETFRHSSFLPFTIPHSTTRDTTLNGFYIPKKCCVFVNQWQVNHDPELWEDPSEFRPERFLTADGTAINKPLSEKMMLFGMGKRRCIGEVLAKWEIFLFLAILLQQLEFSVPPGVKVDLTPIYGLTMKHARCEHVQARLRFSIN

In assay [7] the target is rat CYP2A1, Cyp2a1 (gene 24894) (UniProt P11711). In words: NVS_ADME_rCYP2A1: NovaScreen (NVS) CYP450-related Enzyme Activity (ADME) Assay for rat CYP2A1 (AID 2283114). A digest of the protocol: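 Recombinant rat CYP2A1, cell-free, fluorogenic substrate turnover read by fluorescence intensity 0.75 h after dosing. Primary screen at 10 uM in duplicate; actives rerun as concentration-response up to 20 uM; loss of signal versus acetonitrile control.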
Sequence of rat CYP2A1, Cyp2a1 (gene 24894) (P11711 whole entry, looked up): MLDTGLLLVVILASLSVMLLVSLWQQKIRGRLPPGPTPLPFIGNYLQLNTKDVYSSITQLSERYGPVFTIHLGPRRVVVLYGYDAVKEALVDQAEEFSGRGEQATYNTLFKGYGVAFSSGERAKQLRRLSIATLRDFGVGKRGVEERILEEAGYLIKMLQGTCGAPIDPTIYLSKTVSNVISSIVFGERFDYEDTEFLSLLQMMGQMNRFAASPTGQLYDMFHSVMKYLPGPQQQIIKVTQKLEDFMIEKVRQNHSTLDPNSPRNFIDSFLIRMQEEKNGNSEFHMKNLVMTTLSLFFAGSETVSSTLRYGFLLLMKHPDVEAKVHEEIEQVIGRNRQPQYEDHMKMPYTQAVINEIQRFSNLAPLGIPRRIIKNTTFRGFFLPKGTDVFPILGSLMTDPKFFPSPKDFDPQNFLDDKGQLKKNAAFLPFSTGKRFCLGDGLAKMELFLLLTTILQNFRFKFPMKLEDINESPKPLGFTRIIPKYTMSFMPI

In assay [8] the test system is rat CYP3A1, gene 25642. As to the kind of experiment: NVS_ADME_rCYP3A1: NovaScreen (NVS) CYP450-related Enzyme Activity (ADME) Assay for rat CYP3A1 (AID 2283126; active = hit-call score of the fitted dose curve at least 0.9, where 1 is the maximum). A digest of the protocol: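 Cell-free recombinant CYP assay with fluorescent substrate, read 0.5 h after dosing. Screened at 10 uM in duplicate, hits at up to 20 uM in concentration-response; loss of signal versus acetonitrile baseline.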

The target of assay [9] is Cytochrome P450 2C19 (Homo sapiens) (UniProt P33261). As to the kind of experiment: NVS_ADME_hCYP2C19: NovaScreen (NVS) CYP450-related Enzyme Activity (ADME) Assay for human CYP2C19 (AID 2283113; active = hit-call score of the fitted dose curve at least 0.9, where 1 is the maximum;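 also: potency for inhibition seen as loss of fluorescent signal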). A digest of the protocol: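 Cell-free assay of recombinant human CYP2C19 expressed in insect cells, with a fluorogenic substrate; fluorescence intensity read 1 hour after dosing. Loss of signal relative to acetonitrile negative control indicates inhibition. Primary screen at 10 uM in duplicate, then concentration series.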

In assay [10] the target is human CYP19A1, CYP19A1 (gene 1588) (UniProt P11511). As to the kind of experiment: NVS_ADME_hCYP19A1: NovaScreen (NVS) CYP450-related Enzyme Activity (ADME) Assay for human CYP19A1 (AID 2283098; active = hit-call score of the fitted dose curve at least 0.9, where 1 is the maximum;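 also: potency for inhibitors seen as loss of fluorescent enzyme signal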). A digest of the protocol:
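Biochem, cell-free; recombinant enzyme + specific substrate; fluorescence intensity at 0.5 h post-dose; 10 uM duplicate primary, conc. series for actives; acetonitrile = negative control/baseline; positive and negative controls on every plate.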

For assay [11], the target named is human CYP2D6, CYP2D6 (gene 1565) (UniProt P10635). As to the kind of experiment: NVS_ADME_hCYP2D6: NovaScreen (NVS) CYP450-related Enzyme Activity (ADME) Assay for human CYP2D6 (AID 2283107; active = hit-call score of the fitted dose curve at least 0.9, where 1 is the maximum). A digest of the protocol: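 Cell-free assay using recombinant enzyme expressed in insect cells, with fluorescence-intensity readout of enzyme activity 1 hour after chemical dosing. Loss of signal versus acetonitrile negative control indicates inhibition. Primary screen ran in duplicate at 10 uM; actives were retested in concentration series.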
Sequence of human CYP2D6, CYP2D6 (gene 1565) (P10635 whole entry, looked up): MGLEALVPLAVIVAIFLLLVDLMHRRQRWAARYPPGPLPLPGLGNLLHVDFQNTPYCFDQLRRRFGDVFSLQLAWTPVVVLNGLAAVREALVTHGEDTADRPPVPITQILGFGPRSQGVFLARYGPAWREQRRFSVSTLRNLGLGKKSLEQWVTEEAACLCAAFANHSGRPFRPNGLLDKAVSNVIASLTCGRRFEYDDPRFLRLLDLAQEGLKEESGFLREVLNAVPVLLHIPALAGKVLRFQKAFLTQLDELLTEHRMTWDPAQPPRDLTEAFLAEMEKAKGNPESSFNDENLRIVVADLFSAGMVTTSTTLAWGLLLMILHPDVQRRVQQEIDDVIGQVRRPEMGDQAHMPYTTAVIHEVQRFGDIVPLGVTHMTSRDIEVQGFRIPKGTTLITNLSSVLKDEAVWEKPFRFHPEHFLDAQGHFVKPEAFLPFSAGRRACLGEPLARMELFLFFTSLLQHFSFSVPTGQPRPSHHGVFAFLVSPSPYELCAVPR

For assay [12], the target named is rat CYP2A2, Cyp2a2 (gene 24895) (UniProt P15149). As to the kind of experiment: NVS_ADME_rCYP2A2: NovaScreen (NVS) CYP450-related Enzyme Activity (ADME) Assay for rat CYP2A2 (AID 2283116; active = hit-call score of the fitted dose curve at least 0.9, where 1 is the maximum). The essentials: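 Cell-free recombinant rat CYP2A2 activity with fluorogenic substrate, fluorescence read 0.2 h after dosing. Chemicals screened at 10 uM in duplicate, hits then run in concentration-response up to 20 uM; signal loss versus acetonitrile baseline.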
Sequence of rat CYP2A2, Cyp2a2 (gene 24895) (P15149 whole entry, looked up): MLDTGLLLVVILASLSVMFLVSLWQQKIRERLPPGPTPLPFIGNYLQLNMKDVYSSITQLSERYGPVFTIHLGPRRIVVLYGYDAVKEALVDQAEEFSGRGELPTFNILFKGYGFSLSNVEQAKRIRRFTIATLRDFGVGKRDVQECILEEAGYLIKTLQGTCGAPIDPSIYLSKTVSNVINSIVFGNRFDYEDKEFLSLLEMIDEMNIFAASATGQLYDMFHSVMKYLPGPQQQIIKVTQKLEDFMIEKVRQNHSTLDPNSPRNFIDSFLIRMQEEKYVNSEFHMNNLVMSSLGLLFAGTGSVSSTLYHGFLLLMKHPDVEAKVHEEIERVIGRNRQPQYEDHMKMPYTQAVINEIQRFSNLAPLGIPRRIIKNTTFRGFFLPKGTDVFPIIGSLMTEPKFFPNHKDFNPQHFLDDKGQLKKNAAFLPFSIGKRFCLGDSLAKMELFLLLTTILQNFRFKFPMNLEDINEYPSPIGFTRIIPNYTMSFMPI

Sequence of human CYP19A1, CYP19A1 (gene 1588) (P11511 whole entry, looked up): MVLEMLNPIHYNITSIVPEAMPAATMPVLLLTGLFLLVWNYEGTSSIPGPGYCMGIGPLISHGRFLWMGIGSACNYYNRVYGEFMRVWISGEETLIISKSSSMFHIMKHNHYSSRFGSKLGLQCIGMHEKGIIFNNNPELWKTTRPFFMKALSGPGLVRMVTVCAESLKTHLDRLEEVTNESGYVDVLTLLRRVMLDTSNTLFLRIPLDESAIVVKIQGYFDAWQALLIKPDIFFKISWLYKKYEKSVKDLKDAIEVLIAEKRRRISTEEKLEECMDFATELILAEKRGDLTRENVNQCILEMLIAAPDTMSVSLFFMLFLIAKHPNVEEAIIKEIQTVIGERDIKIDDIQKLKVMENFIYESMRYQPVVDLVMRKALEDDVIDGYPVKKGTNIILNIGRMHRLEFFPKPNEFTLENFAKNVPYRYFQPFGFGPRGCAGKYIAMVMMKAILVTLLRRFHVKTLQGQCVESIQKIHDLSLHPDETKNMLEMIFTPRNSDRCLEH

For `COCC(=O)N(c1c(C)cccc1C)[C@H](C)C(=O)OC`, the result in [1], in assay [2], in [3] and in [4] was inactive.

`CCCCCCCCCCCCN(C)C`: the result in [1], in [2], in assay [3] and in assay [4] was inactive.

With `CCC(C)(C#N)N=NC(C)(C#N)CC` (configuration not stated), the result in [1], in assay [2], in assay [3] and in [4] was inactive.

In the case of `CCCCOC(=O)COC(=O)c1ccccc1C(=O)OCCCC`, the outcome in assay [1], in [2], in assay [3] and in assay [4] was inactive.

In the case of `Clc1cccc(Cl)c1`, the result in assay [1], in assay [2], in assay [3] and in assay [4] was inactive.

`Cc1cc(Cl)ccc1OC(C)C(=O)O` (configuration not stated): the result in assay [1], in [2], in assay [3] and in assay [4] was inactive.

What is called AC50 is the concentration giving half of the maximal activity seen. Regarding `OCCCCO`, the result in assay [1], in assay [2], in assay [3] and in assay [4] was inactive. Further, the AC50 in assay [3] was 0.61 µM (active).

As for `c1ccc2sc(SNC3CCCCC3)nc2c1`, the figures for the AC50 in assay [1] and in assay [3] were 27 µM (active) and 29.2 µM (active), respectively. Besides, the result in [2] and in assay [4] was inactive.

Regarding `Cc1c([N+](=O)[O-])c(C)c([N+](=O)[O-])c(C(C)(C)C)c1[N+](=O)[O-]`, the result in [1], in assay [2] and in assay [4] was inactive. In addition, the AC50 in assay [3] is 6.82 µM (active).

Turning to `Cc1cc(C)cc(C)c1`, the outcome in assay [1], in assay [2], in assay [3] and in assay [4] was inactive.

On to `COc1ccccc1N`, for which the result in [1], in assay [2], in [3] and in [4] was inactive.

For `Cc1cc(Cl)ccc1N`, the result in assay [1], in [2], in assay [3] and in assay [4] was inactive.

`O=c1oc2ccccc2c(O)c1C(CC(O)c1ccc(-c2ccc(Br)cc2)cc1)c1ccccc1` (configuration not stated): the AC50 in assay [1] was 23.5 µM (active); in [3], 26.4 µM (active); in assay [4], 19.1 µM (active). In addition, the result in [2] was inactive.

As for `CC(C)N(C(=O)CCl)c1ccccc1`, the figures for the AC50 in assay [1], in assay [3] and in assay [4] were 16.7 µM (active), 3.59 µM (active) and 33.8 µM (active), respectively. Further, the result in [2] was inactive.

As for `CCN(CC)C(=O)C(Cl)=C(C)OP(=O)(OC)OC`, the result in [1], in [2], in assay [3] and in assay [4] was inactive.

Regarding `c1ccc(-c2cccc(-c3ccccc3)c2)cc1`, the AC50 in assay [1] is 20 µM (active); in [2], 20 µM (active); in assay [3], 29.2 µM (active); in assay [4], 27.5 µM (active).

On to `Oc1cccc(-c2ccccc2)c1`, for which the AC50 in assay [1] was 32.1 µM (active); in [3], 20 µM (active); in assay [4], 20 µM (active). For the same compound, in assay [2], the result was inactive.

Regarding `O=S(=O)(C(Cl)(Cl)Cl)C(Cl)(Cl)Cl`, the AC50 is 2.3 µM (active) in assay [1], 1.79 µM (active) in assay [2], 0.798 µM (active) in assay [3] and 3.74 µM (active) in assay [4].

As to `CCOP(=S)(OCC)SCS(=O)(=O)C(C)(C)C`, the result in assay [1], in assay [2], in assay [3] and in assay [4] was inactive.

On to `Clc1cccc(Cl)c1Cl`, for which the outcome in [1], in [2], in assay [3] and in assay [4] was inactive.

With `O=C(CCl)NCO`, the result in [1], in [2], in [3] and in [4] was inactive.

With `C#CCOC(=O)/C=C(C)/C=C/CC(C)CCCC(C)C` (configuration not stated), the outcome in assay [1], in assay [2], in assay [3] and in [4] was inactive.

Take `C=CC(Cl)CCl` (configuration not stated): the outcome in assay [1], in assay [2], in assay [3] and in assay [4] was inactive.

`CCOC(=O)CC(=O)CCl`: the half-maximal activity concentration (AC50) in assay [1] is 9.62 µM (active); in assay [2], 9.73 µM (active); in assay [3], 16.2 µM (active). The outcome in assay [4] was inactive.

`Cc1ccc2nc3sc(=O)sc3nc2c1`: the result in [1] and in assay [2] was inactive. For the same compound, the half-maximal activity concentration (AC50) in assay [3] was 7.93 µM (active); in [4] it was 5 µM (active).

`NC(=O)CCl`: the result in assay [1], in assay [2], in assay [3] and in assay [4] was inactive.

On to `Oc1cc(Cl)c(Cl)cc1Cl`, for which the outcome in assay [1] was inactive. In addition, the concentration at half-maximal activity (AC50) in assay [2] is 31.1 µM (active); in assay [3], 30.6 µM (active); in [4], 27.6 µM (active); in [5] it was 0.605 µM (active).

`C[C@]12CC[C@@H](O)C[C@@H]1CC[C@@H]1[C@@H]2CC[C@]2(C)C(=O)CC[C@@H]12`: the outcome in [1], in [2], in assay [3] and in [4] was inactive.

With `COC(=O)Nc1cccc(OC(=O)Nc2cccc(C)c2)c1`, in [6], the compound was called inactive. Also, the values for the AC50 in assay [7] and in [8] were 3.46 µM (active) and 11.4 µM (active), respectively.

As for `O=[N+]([O-])c1ccc(Nc2ccccc2)cc1`, the outcome in assay [1], in assay [2], in assay [3] and in assay [4] was inactive. The half-maximal activity concentration (AC50) in assay [9] was 5 µM (active).

Take `O=C1c2ccccc2C(=O)C1C(=O)C(c1ccccc1)c1ccc(Cl)cc1` (configuration not stated): the AC50 in assay [10] is 5.08 µM (active).

Take `O=C(O)COc1cc(Cl)c(Cl)cc1Cl`: the result in [1], in assay [2], in assay [3] and in assay [4] was inactive.

Turning to `CC(C)(C)c1cc([N+](=O)[O-])cc(C(C)(C)C)c1O`, the outcome in assay [1] and in assay [3] was inactive. Also, the figures for the half-maximal activity concentration (AC50) in assay [2] and in assay [4] were 0.0941 µM (active) and 0.215 µM (active), respectively.

In the case of `[Cl][Sn]([c]1ccccc1)([c]1ccccc1)[c]1ccccc1`, the AC50 in assay [1] is 0.125 µM (active); in assay [2], 0.253 µM (active); in assay [3], 0.0609 µM (active); in assay [4], 0.337 µM (active); in assay [11], 0.997 µM (active); in assay [9], 1.25 µM (active).

In the case of `CCOP(=S)(OCC)OP(=S)(OCC)OCC`, the AC50 is 25.3 µM (active) in assay [1], 36 µM (active) in assay [2] and 20 µM (active) in assay [3]. The result in [4] was inactive.

Take `O=C(O)COc1ccc(Cl)cc1`: the compound was classed as inactive in [12].

For `N#CCCC(Br)(C#N)CBr` (configuration not stated), the AC50 is 2.52 µM (active) in [1]; 20 µM (active) in assay [2]; 1.12 µM (active) in assay [3]; 11.5 µM (active) in [4]; 3.08 µM (active) in assay [11].
